Bioassay records (PubChem)
Most compounds without a hit are left out; they make up all but 14% or so of the library.
USP17 inh: inhibitors of human USP17 deubiquitinase; purified USP17, Ub-rhodamine cleavage fluorescence, 3 h; inhibition, % at 50 µM; A8MUK1; 47,000 compounds, 6.5% hits
USP10 inh: blocks human USP10 ubiquitin-rhodamine cleavage; Q14694; purified USP10, Ub-rhodamine fluorescence, 60 min; inhibition, % at 20 µM; 47,000 compounds, 1.1% hits; AID 1645856
USP30 inh: human USP30 deubiquitinase inhibition; inhibition, % at 25 µM; AID 1645860; Q70CQ3; purified USP30, Ub-rhodamine cleavage fluorescence; 47,000 compounds, 5.3% hits
Target sequence (Q70CQ3 whole entry, looked up): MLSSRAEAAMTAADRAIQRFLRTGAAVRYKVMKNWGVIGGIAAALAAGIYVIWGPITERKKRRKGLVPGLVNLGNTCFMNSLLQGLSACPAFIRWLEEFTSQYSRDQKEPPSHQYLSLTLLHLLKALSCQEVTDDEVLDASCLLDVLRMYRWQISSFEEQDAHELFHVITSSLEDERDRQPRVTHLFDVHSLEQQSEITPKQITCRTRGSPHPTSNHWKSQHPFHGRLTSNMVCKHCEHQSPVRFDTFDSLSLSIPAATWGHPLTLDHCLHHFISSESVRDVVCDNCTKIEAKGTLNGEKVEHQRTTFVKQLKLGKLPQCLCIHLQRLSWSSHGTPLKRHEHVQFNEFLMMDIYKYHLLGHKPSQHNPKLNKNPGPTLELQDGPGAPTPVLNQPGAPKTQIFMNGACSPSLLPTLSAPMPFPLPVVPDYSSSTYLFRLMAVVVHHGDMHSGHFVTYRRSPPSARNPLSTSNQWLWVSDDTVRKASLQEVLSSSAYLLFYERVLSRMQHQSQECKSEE
USP8 block: blocks human USP8 ubiquitin-rhodamine cleavage; P40818; purified USP8, Ub-rhodamine cleavage fluorescence, 30 min; inhibition, % at 20 µM; 47,000 compounds, 4.2% hits; AID 1645853
USP28 inh: human USP28 deubiquitinase inhibition; purified USP28, Ub-rhodamine cleavage fluorescence, 30 min; Q96RU2; 47,000 compounds, 3% hits; inhibition, % at 25 µM
Large screens that a line does not name were inactive. Cut-off read from the data, not from the text of the source: active = inhibition above about 30%; inactive = the rest.

Cc1ccc(C)c(-c2cc3c(=O)n(Cc4noc(CN5CCCCC5)n4)ccn3n2)c1	USP28 inh 71
CCN1C[C@@]23CN(C(=O)c4ccccc4)C[C@@H](C[C@@H]2S1(=O)=O)O3	none
CCOC(=O)c1ccc(N(C(=O)Cn2nnc3ccccc32)C(C(=O)NC(C)(C)C)c2cc(OC)c(OC)c(OC)c2)cc1 (centres undefined)	USP17 inh 30
COc1ccccc1NC(=O)N1CCCC1c1nc(-c2cccc(Cl)c2)no1 (centres undefined)	USP30 inh 40
Cc1cccc(NC(=O)c2nc(N3CCSCC3)c3cnn(C)c3n2)c1	USP17 inh 64
COc1ccc2c(c1)C=C(C(=O)Nc1ccc(-n3cnnn3)cc1)C=CO2	USP17 inh 39, USP30 inh 33
O=C(CCCc1c[nH]c2ccccc12)N1CCN(S(=O)(=O)c2ccc(Br)cc2)CC1	none
CCOC(=O)C1CCN(C(=O)CCC(=O)Nc2ccc(Oc3ccccc3)cc2)CC1	USP30 inh 33.9
CO[C@@H]1C[C@@H](C[C@H]2CC[C@H](C)[C@H]([C@@H](C)C(=O)O)O2)O[C@]2(O[C@](C)([C@H]3CC[C@@](C)([C@@H]4O[C@@H]([C@H]5O[C@](C)(O)[C@H](C)C[C@@H]5C)C[C@@H]4C)O3)C[C@H]2C)[C@@H]1C	USP30 inh 34
Cc1cccc(CNC(=O)Cn2cc(-c3nnco3)c3ccccc32)c1	USP17 inh 46
O=C(CC1CCCCC1)Nc1cc(F)c2nc(N3CCOCC3)ccc2c1	USP17 inh 40, USP8 block 65
Cn1c(=O)/c(=C/c2ccccc2)[nH]c(=O)/c1=C/c1ccccc1	USP17 inh 56
Cc1ccc(CNC(=O)Cn2c(=O)c3sccc3n(CC(=O)Nc3ccc(Br)cc3)c2=O)cc1	none
Cc1nn(C)c(Cl)c1CN1CCC(C(=O)Nc2cccc(-c3cccc(F)c3)c2)CC1	none
O=C(Nc1ccccc1N1CCOCC1)C1Cc2ccccc2CN1S(=O)(=O)c1ccccc1F (centres undefined)	USP8 block 31
Cc1ccc([N+](=O)[O-])cc1S(=O)(=O)Nc1cc2sc(=O)oc2c2ccccc12	USP17 inh 66.7, USP10 inh 37.1, USP8 block 89.0, USP28 inh 61.5
C=C(C)Cn1c(N2CCC(Cc3ccccc3)CC2)nc2c1c(=O)[nH]c(=O)n2C	USP30 inh 37
COc1ccccc1CNC(=O)CCCCn1c(=O)c2ccccc2n(Cc2ccccc2C#N)c1=O	USP17 inh 65
Cc1ccc(-n2nc(C(=O)Nc3ccc(C)cn3)c3ncn(C)c(=O)c32)cc1	USP17 inh 75, USP10 inh 31, USP8 block 72
COc1cc2c(cc1OC)C(c1ccccc1)N(Cc1ccc(C(N)=O)cc1)CC2 (centres undefined)	none
COc1ccc2c(c1)c1ncn(CCN3CCCC3)c(=O)c1n2C	none
COc1ccc(-c2ccc3cc(C(=O)O)ccc3c2)cc1C12CC3CC(CC(C3)C1)C2	USP10 inh 80, USP8 block 66
CN1c2ccccc2C(=O)N2CCc3c([nH]c4ccccc34)[C@H]21	none
CNc1cncc(C2CCCN2C(=O)c2ccc3c(c2)OCCO3)n1 (centres undefined)	none
Cc1cc(C)cc(-n2c(-c3ccccc3)cn3c4c(=O)n(C)c(=O)n(C)c4nc23)c1	none
CC(CCc1ccccc1)NC(=O)CSc1nc(-c2ccco2)nc2cc(=O)[nH]n12 (centres undefined)	none
COC(=O)[C@H](Cc1ccc(O)cc1)NC(=O)c1ccc(Cl)cc1	none
O=C(c1cnc2n1CC(c1cccc(C(F)(F)F)c1)CC2)N1CC(O)C1 (centres undefined)	none
COc1ccc(-c2nc(C)c(C(=O)NCc3ccc(S(N)(=O)=O)cc3)s2)cc1	USP17 inh 57
COc1ccc(OC)c(NC(=O)c2ccc(C)c(F)c2)c1	none
CN(c1ccc(C(=O)Nc2ccccc2C(=O)N2CCOCC2)cc1)S(=O)(=O)c1ccccc1	none
CC(C)(C)CN1CCCC(CNS(=O)(=O)c2cccc3cccnc23)C1 (centres undefined)	none
COc1ccc(-n2nnc(C(=O)NC3CC3)n2)cc1	none
COc1ccc(-c2noc(C3CCCN3C(=O)Nc3ccc(C)cc3C)n2)cc1 (centres undefined)	USP30 inh 33
CC(NC(=O)c1c(O)c2cnn(Cc3ccccc3)c2[nH]c1=O)c1ccccc1 (centres undefined)	USP8 block 86
COc1ccccc1-c1nnc(SCC(=O)c2ccc3c(c2)NC(=O)CO3)n1Cc1ccco1	USP17 inh 37
COc1ccc(-n2c(SCC(=O)c3ccccc3)nnc2-c2cccnc2)cc1	none
COc1ccc(OC)c(NC(=O)c2nc(C3CCC3)oc2C)c1	USP30 inh 31
CCn1cc(S(=O)(=O)Nc2cnn(Cc3ccccc3Cl)c2)c(C)n1	none
CN1C(=O)c2cc(S(=O)(=O)Nc3ccccc3)ccc2Oc2cccnc21	none
CN(C)S(=O)(=O)c1ccc(N(C(=O)c2cnccn2)C(C(=O)NC2CCCCC2)c2ccccc2)cc1 (centres undefined)	none
CSc1ccc(CNC(=O)Cn2c(=O)[nH]c3c(-c4ccccc4)c[nH]c3c2=O)cc1	USP8 block 73
O=C(Nc1cc(F)ccc1F)c1ccc2c(c1)ncn2CCN1CCCC1	none
O=C(Nc1cc(F)ccc1F)c1ccn(COc2ccc(F)c(Cl)c2)n1	USP17 inh 46, USP30 inh 70
COc1ccc(Cn2cc(-c3ccc(Cl)cc3)cc(C#N)c2=O)cc1	USP30 inh 42
O=C(Nc1ccc(Cc2ccncc2)cc1)c1ccccc1Br	none
CC1(C)CC(=O)[C@]2(C)CC[C@]3(C)C(=CC[C@@H]4[C@@]5(C)CC[C@H](O)[C@](C)(CO)[C@@H]5CC[C@]43C)[C@@H]2C1	none
N#Cc1c(-c2ccc(Cl)cc2)ccn2nc(-c3ccco3)nc12	USP8 block 48
O=C(CSc1nc2cc(C(F)(F)F)ccc2s1)NCC(=O)c1ccccc1	USP17 inh 91, USP10 inh 45, USP8 block 32
COc1ccccc1CNC(=O)Cn1c(=O)c2c(ncn2CC(C)C)n(Cc2ccccc2)c1=O	USP30 inh 31
C[C@@H]1O[C@@H](O[C@H]2[C@H](O[C@H]3[C@H](O[C@H]4CC[C@@]5(C)[C@@H](CC[C@]6(C)[C@@H]5CC=C5[C@@H]7CC(C)(C)CC(=O)[C@]7(C)CC[C@]56C)[C@@]4(C)CO)O[C@H](C(=O)O)[C@@H](O)[C@@H]3O)OC[C@@H](O)[C@@H]2O)[C@H](O)[C@H](O)[C@H]1O	USP17 inh 32, USP30 inh 53, USP28 inh 49
Cc1nc(-c2ccccc2F)sc1C(=O)Nc1cccnc1	USP17 inh 54
O=C(NC1CCCC1)C1CCCN(c2nnc3c(Cl)cccn23)C1 (centres undefined)	none
COc1ccc(CCN2CCn3c(nc4cc(NC(=O)C(C)(C)C)ccc43)C2)cc1	none
Cc1nn(-c2nc3ccccc3[nH]2)c2c1C(c1cccc(F)c1)CC(=O)N2 (centres undefined)	none
O=C(CSc1nnc(-c2ccccn2)n1-c1ccccc1)Nc1cccc2ccccc12	none
CC(=O)N[C@@H]1CN(C(=O)CN2CCCCC2)C[C@H]1O	none
COc1ccc(NC(C)=O)cc1S(=O)(=O)Nc1ccccc1Oc1cccc(C)c1	none
COc1ccc2c(c1)nc(C(F)(F)F)n2C1CCN(C(=O)Cc2cnc[nH]2)CC1	none
COc1ccc(-c2nnn(CC(=O)NCCc3ccccc3)n2)cc1OC	USP17 inh 47
